We go through 76 compounds from ChEMBL document CHEMBL4513216, “Probing the Open Global Health Chemical Diversity Library for Multistage-Active Starting Points for Next-Generation Antimalarials” (ACS Infect Dis, 2020).

Each structure is given as a SMILES string. Hit rate of the full screen: of about 69,000 compounds, about 8,600 (12%) showed an effect of 50% or more. The full list was thinned out, with strong results kept by preference.

The test system of the assay is Plasmodium berghei. In words: Screen against P. berghei liver stage (PbLuc), transformed with Luciferase, at 10uM. The format is functional, HepG2. The conditions noted are these: tested at 10 uM.
Turning to `Cc1csc(C(C#N)C(=O)NCc2cccnc2)n1` (stereo unspecified), the INHIBITION is recorded as 26.5%. To `CCCc1ccc(CN2C[C@H]3C(=O)N(CC4CC4)C[C@@]3(C(=O)O)C2)o1` belongs 6.28%; to `CCC(CNC(=O)Nc1cnn(CC)c1)N1CCc2ccccc2C1` (stereo unspecified), 7.67%; to `COCC(=O)N1CCN(Cn2nc(C)c(Br)c2C)CC1`, -36.4%. `CCc1ccc(CN(CCN(C)C)Cc2ccc(C)s2)nc1`: the INHIBITION stood at 22%. Consider `COc1ccc(OC)c(CCNc2ncc(S(N)(=O)=O)s2)c1`, for which the INHIBITION stood at -19.9%.

Regarding `Cc1nn(C)cc1S(=O)(=O)NC1(CN2CCOCC2)CCCCC1`, the INHIBITION was 28%. Regarding `CC(NCc1ccncc1)c1cc2c(cc1Br)OCCO2` (stereo unspecified), the INHIBITION turned out to be 53.9%. To `Cc1cc(C)nc(CN(C)C(=O)C(c2cccnc2)N2CCCC2)c1` (stereo unspecified) belongs 61.9%; to `CN(C)C(=O)c1ccccc1NC(=O)N[C@@H]1c2ccccc2C[C@@H]1O`, 48.9%. For the compound `CCCc1n[nH]c(=O)n1[C@@H](CC)c1ccccc1`, the INHIBITION is on record as 3.38%. The same measure for `N[C@H]1CN(C(=O)CCCc2ccc(F)cc2)C[C@@H]1C1CC1`: 25.1%. To `CCCN1CCCC2(CCN(Cc3cncn3C3CCCC3)C2)C1=O` (stereo unspecified) belongs 21.2%; to `CC(C)c1nnc2n1CCN(Cc1ncc(-c3ccccc3)o1)C2`, 38.85%; to `Cc1cc(C)cc(CN2CCC3(CC2)CC(Nc2ncccn2)CO3)c1` (stereo unspecified), 50.7%.

Regarding `Cc1noc(-c2ccnc(Oc3ccc(CN4CCCC4)cc3C)c2)n1`, the INHIBITION was 89%. The same measure for `CN(C)CCN1CCOCC2(CCCN(C(=O)c3ccccn3)C2)C1` (stereo unspecified): 54.7%; for `CCc1ccc2c(c1)C(CCNC(=O)CSC(F)(F)F)C(=O)N2` (stereo unspecified): 40.6%; for `CN1CCCN(C(=O)c2cccn2-c2ccc3c(c2)OCCO3)CC1`: 6.99%. The same measure for `CCS(=O)(=O)CC(=O)Nc1ccccc1N1CCc2ccccc21`: 63.3%.

Take `COC[C@]1(O)CCN(C(=O)c2ccc(CN(C)C)o2)CC1(C)C`: the INHIBITION is on record as 76.5%. The same measure for `CC(=O)Nc1ccc(OCc2noc(C(=O)N3CCCCCC3)n2)cc1`: 64.7%; for `CCn1ccnc1CNCC(c1ccc(C)s1)N1CCOCC1` (stereo unspecified): 60.3%; for `CCCc1cc(N2CCC(NC3CCOCC3)CC2)nc(C)n1`: 22.1%.

Turning to `CCNC(=O)CCN1CCCC1c1cccc2c1OCCO2` (stereo unspecified), the INHIBITION worked out at -2.23%. The same measure for `Cc1ccnc(NC(=O)c2ccc(-n3ncc(C#N)c3N)cc2)c1`: 68.8%.

For `CSCCC(=O)N1CCC(CCC(=O)NCC2CCCO2)CC1` (stereo unspecified), the INHIBITION is 8.51%. The same measure for `CCOc1ccccc1-n1c(-c2cn(CC)nc2C)n[nH]c1=O`: 18%; for `Cc1noc(C)c1CN(C)CC(c1cccs1)N1CCOCC1` (stereo unspecified): -54.6%. The same measure for `CC1=Nc2c(c(=O)[nH]n2C(C)C)C(c2ccc3c(c2)n(C)c(=O)n3C)S1` (stereo unspecified): -39.6%; for `NC(=O)C1CCN(C(=O)C2SCCc3sccc32)CC1` (stereo unspecified): 69.7%. The same measure for `Cc1nc(CCN)cc(N2CCC(O)(c3ccc(Cl)cc3)CC2)n1`: 80.8%. `CC(C)(C)SCC(=O)NCCc1csc(N2CCCC2)n1`: the INHIBITION was determined as 78.2%. In the case of `CO[C@@]1(C)C[C@@H](O)C12CCN(C(=O)CCn1c(C)cccc1=O)CC2`, the INHIBITION was 46.4%. To `CNC(=O)[C@H]1C[C@@H]2CN(S(=O)(=O)c3cccc(F)c3)C[C@@H]2N1C` belongs -23.8%; to `CNc1snc(C)c1C(=O)N1CCCC(n2ccnc2C)C1` (stereo unspecified), 37.9%; to `Cc1nnc2n1CCN(Cc1csc(-c3ccsc3)n1)C2`, 14.4%.

For the compound `CCn1ccc(-c2cc(C(=O)O)n3nc(C(F)(F)F)c(Br)c3n2)n1`, the INHIBITION came to 11.2%. With `CC(=O)N1CCC[C@@H](NCc2cccc(F)c2)[C@@H]1c1ccc(C)s1`, the INHIBITION came out at -32.2%. In the case of `CCN(CC1CCOC1)C(=O)NCc1nnc2n1CCC2` (stereo unspecified), the INHIBITION is listed as 42%. In the case of `Cc1nn(CC(C)C)c(C)c1CC(=O)N1CCCC(CNS(C)(=O)=O)C1` (stereo unspecified), the INHIBITION is listed as 24.1%. The same measure for `CCOC(=O)c1sc2ccsc2c1CN`: 0.938%; for `Cn1cccc1C(=O)N[C@@H]1CN(Cc2ccsc2)[C@@H]2COC[C@@H]21`: -37.4%. In the case of `Cc1nc[nH]c1-c1nccn1CCN1CCCOC1=O`, the INHIBITION was 39.6%. The same measure for `CN(Cc1cccnc1)C1CC2(CCN(c3ncc(F)cn3)CC2)C1`: 49.1%; for `COCc1cc(CNC(=O)c2cc(NC(C)=O)ccc2Cl)n[nH]1`: 40.6%; for `COc1cc(-c2cnnc(NCC3CC3)n2)cc(OC)c1OC`: 31.7%. As for `Cc1cc(C(=O)NC(C)CC(=O)c2ccco2)[nH]n1` (stereo unspecified), the INHIBITION is listed as 37.9%. As for `O=C(N1CCOCC1)N1CCN(CC(O)c2ccc(F)cc2)CC1` (stereo unspecified), the INHIBITION is -11.4%. Consider `Cc1nccn1-c1ccc(=O)n(CCNC(=O)c2c(F)cccc2Cl)n1`, for which the INHIBITION stood at 6.67%. The same measure for `COc1ncnc2c1CCN(C(=O)NCc1cccnc1)CC2`: -18.2%; for `O=C(NCCc1ccn(-c2ccccc2)n1)N1CCC1`: 26.9%. The same measure for `Cc1ccc(C)c(S(=O)(=O)CCN2CCc3c(ncn3C)C2)c1`: 19.4%; for `CCN(C)S(=O)(=O)c1ccc(Cl)cc1C#N`: 33.2%; for `CCC1CN(CCCNS(C)(=O)=O)c2ccccc2O1` (stereo unspecified): 50.1%. Take `N#CCCN(CCN1CCOCC1)Cc1ccc(F)c(Br)c1`: the INHIBITION amounted to 20.4%. The same measure for `Cc1nn(CC(C)C)c(N(C)C)c1CNCCS(C)(=O)=O`: 26.4%; for `O=C(CNC(=O)Nc1cccc(Cl)c1SC(F)F)NC1CC1`: 29.5%; for `CC(C)n1cnc2c(-c3cccnc3)nc(C3CCNCC3)cc21`: 55.7%. In the case of `Cc1noc(C)c1CN1CCn2cc(CNC(=O)C3CCC3)nc2C1`, the INHIBITION is 45.2%. As for `CC(C)[C@@H]1CN(c2ccc(C(F)(F)F)cn2)C[C@H]1NS(C)(=O)=O`, the INHIBITION is listed as 26.4%. The same measure for `CNC(=O)Nc1cc(-c2ccccc2C)nn1CCO`: -60%. To `Cc1cc(C2CCC2)nc(NCC(C)(C)CO)n1` belongs -7.53%. For `CCOc1ccc(N2CCCN=C2NC(=O)c2ccc(OC)cc2)cc1`, the INHIBITION stood at -8.07%. The same measure for `CN(Cc1ccccc1)CC(C)(C)NC(=O)c1ccon1`: 38.7%; for `COCCN1CC[C@H]2OCC[C@@H](C(=O)N3CCCO3)[C@H]2C1`: 1.9%.

For the compound `COCC1c2nnn(CC3CC3)c2CCN1C(=O)c1cccn1C` (stereo unspecified), the INHIBITION was -56.2%. To `CN1CCC2(CCN(CC3CC3)CC2)C1=O` belongs 23.3%; to `Cc1nc(-c2cncnc2C2CCCNC2)no1` (stereo unspecified), -3.45%; to `CCCn1[nH]c(CNc2ccccc2)nc1=O`, 32.5%. For the compound `Cc1nc(C)c(C(=O)NCCNc2ncccc2C#N)s1`, the INHIBITION stood at 13.3%. As for `O=C(O)c1cc(C=Cc2cccc3ccccc23)ncn1`, the INHIBITION worked out at 8.05%.

Take `CC(=O)NCC1CCN(c2cc(C(C)C)nc3ccnn23)CC1`: the INHIBITION turned out to be 59.4%. The same measure for `CN(CC(=O)N(CCC#N)c1ccccc1)C1CCc2ccccc21` (stereo unspecified): 28.9%. To `CC(C)n1cnnc1CN1CCC2(CCCN(C3CCCCC3)C2=O)C1` (stereo unspecified) belongs -64.1%; to `Cc1cc(=O)c(C(=O)N2CCC(C(O)Cc3ccccc3)CC2)c(C)[nH]1` (stereo unspecified), 35.8%.
